Common to all, as to experiment: DAPPL (digital affinity profiling via proximity ligation, sequencing); 10 mM Tris-HCl pH 7.5, 50 mM NaCl, 1 mM DTT, 4% glycerol, room temperature, 30 min; GST-TFs on glutathione beads, 16-mer random dsDNA library, 0.1% formaldehyde crosslink after washing; high values mean tight binding
For one assay, the target named is T1, FEV (Homo sapiens, UniProt Q99581 1-238).
T1 sequence: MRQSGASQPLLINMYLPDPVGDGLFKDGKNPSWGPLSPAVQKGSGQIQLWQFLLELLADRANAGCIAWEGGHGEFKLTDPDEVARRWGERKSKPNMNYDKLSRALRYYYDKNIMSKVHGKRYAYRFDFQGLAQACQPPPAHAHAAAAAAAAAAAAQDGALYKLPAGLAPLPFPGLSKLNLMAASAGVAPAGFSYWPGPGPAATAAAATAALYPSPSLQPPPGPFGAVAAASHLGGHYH
Conditions: protein: recombinant; tags: N-terminal GST; dsDNA, one strand shown. The method in brief:
(§1)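 Binding signal is defined as a hexamer's read frequency for one factor over its frequency for the tag-only sample. To obtain reads, GST-fused human transcription factors were expressed in yeast, captured on glutathione beads, barcoded with DNA and pooled with that sample. Pools met 200 nmole of a 16-mer random double-stranded DNA library in Tris/NaCl/DTT/glycerol buffer for 30 min at room temperature before washing, 0.1% formaldehyde crosslinking, proximity ligation (BsaI/T4 ligase, 1 h, 37 °C), PCR and Illumina NextSeq500 sequencing.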

The target of another assay is ETV5 (Homo sapiens, UniProt P41161 1-510). The following applies: protein: recombinant; tags: N-terminal GST; dsDNA, one strand shown. The method in brief:
as §1

The target of the next assay is HSF1 (Homo sapiens, UniProt Q00613 1-529). The following applies: protein: recombinant; tags: N-terminal GST; chain copies: 3; dsDNA, one strand shown. The method in brief: as §1
The next assay deals with T2, SPIC (Homo sapiens, UniProt Q8N5J4 1-248).
T2 sequence: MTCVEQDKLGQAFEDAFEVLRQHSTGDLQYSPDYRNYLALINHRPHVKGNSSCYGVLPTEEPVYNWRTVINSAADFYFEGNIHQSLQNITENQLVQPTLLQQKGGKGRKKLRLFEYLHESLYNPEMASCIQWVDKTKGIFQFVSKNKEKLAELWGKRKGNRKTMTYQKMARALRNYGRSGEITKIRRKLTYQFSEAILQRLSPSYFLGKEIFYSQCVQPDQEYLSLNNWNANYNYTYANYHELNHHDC
The following applies: protein: recombinant; tags: N-terminal GST; dsDNA, one strand shown. The method in brief:
as §1

For a further assay, the target named is ELF4 (Homo sapiens, UniProt Q99607 1-663). Conditions: protein: recombinant; tags: N-terminal GST; dsDNA, one strand shown. The method in brief:
as §1

For the next assay, the target named is T3, ELK4 (Homo sapiens, UniProt P28324-2 1-405).
T3 sequence: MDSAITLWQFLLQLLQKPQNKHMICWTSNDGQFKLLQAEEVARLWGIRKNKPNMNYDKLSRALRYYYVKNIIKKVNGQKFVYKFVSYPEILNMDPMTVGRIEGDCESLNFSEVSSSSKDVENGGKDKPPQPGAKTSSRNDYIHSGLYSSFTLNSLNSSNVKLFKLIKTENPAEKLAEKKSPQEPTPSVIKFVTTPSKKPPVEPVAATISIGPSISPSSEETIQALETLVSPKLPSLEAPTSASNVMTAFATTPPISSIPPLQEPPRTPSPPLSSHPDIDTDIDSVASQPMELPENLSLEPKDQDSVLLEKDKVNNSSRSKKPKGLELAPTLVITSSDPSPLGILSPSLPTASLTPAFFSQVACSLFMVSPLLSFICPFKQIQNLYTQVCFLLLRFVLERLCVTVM
Conditions: protein: recombinant; tags: N-terminal GST; dsDNA, one strand shown. An outline of the steps: as §1

The next assay addresses T4, ETV2 (Homo sapiens, UniProt O00321 1-342).
T4 sequence: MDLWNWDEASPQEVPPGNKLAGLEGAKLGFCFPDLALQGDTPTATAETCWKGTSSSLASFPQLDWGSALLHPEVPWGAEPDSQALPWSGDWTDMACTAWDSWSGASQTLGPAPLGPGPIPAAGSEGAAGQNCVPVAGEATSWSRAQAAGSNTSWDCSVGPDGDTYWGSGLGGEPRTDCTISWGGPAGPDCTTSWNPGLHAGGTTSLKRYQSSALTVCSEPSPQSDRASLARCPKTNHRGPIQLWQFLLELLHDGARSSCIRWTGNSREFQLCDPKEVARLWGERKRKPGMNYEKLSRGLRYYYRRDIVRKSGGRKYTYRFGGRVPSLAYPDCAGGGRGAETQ
Conditions: protein: recombinant; tags: N-terminal GST; dsDNA, one strand shown. An outline of the steps: as §1

The target in the next assay is T5, ELF3 (Homo sapiens, UniProt P78545 1-371).
T5 sequence: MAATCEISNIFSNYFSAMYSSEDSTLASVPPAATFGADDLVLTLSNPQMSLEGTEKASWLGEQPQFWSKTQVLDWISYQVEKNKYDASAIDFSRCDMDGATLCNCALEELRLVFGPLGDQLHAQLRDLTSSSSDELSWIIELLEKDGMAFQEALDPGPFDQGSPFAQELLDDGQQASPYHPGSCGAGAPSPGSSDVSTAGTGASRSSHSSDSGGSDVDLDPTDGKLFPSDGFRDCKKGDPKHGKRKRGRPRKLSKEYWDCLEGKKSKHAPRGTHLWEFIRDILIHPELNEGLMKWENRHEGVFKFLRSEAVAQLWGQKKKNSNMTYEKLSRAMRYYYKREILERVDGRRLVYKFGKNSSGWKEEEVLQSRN
Conditions: protein: recombinant; tags: N-terminal GST; dsDNA, one strand shown. An outline of the steps:
as §1

The target of another assay is CRX (Homo sapiens, UniProt O43186 1-299). The following applies: protein: recombinant; tags: N-terminal GST; dsDNA, one strand shown. The method in brief: as §1
The next assay deals with ETV1 (Homo sapiens, UniProt P50549 1-477). The following applies: protein: recombinant; tags: N-terminal GST; dsDNA, one strand shown. The method in brief: as §1
In another assay the target is T6, ERF (Homo sapiens, UniProt P50548 1-548).
T6 sequence: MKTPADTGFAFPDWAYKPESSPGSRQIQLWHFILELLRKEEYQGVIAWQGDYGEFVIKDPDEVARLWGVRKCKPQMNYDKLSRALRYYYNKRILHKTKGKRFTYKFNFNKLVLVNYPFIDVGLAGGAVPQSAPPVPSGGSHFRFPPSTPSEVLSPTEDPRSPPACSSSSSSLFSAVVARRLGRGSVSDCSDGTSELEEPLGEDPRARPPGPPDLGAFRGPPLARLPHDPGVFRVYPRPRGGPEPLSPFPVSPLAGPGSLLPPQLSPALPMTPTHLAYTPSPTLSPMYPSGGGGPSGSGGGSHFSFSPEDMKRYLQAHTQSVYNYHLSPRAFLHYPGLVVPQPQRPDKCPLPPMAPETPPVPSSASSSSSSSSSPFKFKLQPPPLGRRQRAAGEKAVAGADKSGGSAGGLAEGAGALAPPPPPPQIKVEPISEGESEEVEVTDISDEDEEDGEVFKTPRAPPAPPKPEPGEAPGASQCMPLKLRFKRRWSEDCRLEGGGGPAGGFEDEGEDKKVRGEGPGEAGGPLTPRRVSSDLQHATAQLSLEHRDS
The following applies: protein: recombinant; tags: N-terminal GST; dsDNA, one strand shown. An outline of the steps:
as §1

A further assay has as its target T7, ETV3L (Homo sapiens, UniProt Q6ZN32 1-361).
T7 sequence: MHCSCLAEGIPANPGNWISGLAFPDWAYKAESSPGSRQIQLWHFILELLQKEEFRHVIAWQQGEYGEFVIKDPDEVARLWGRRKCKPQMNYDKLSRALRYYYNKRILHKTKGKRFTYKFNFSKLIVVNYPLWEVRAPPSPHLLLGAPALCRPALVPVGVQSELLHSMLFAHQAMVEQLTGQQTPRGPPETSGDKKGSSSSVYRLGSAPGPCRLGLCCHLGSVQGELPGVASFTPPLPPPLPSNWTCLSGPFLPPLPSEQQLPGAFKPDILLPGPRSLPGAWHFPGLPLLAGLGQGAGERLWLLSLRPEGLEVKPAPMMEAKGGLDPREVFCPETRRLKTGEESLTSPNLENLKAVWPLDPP
Conditions: protein: recombinant; tags: N-terminal GST; dsDNA, one strand shown. The method in brief: as §1

Another assay addresses T8, ETS2 (Homo sapiens, UniProt P15036 1-469).
T8 sequence: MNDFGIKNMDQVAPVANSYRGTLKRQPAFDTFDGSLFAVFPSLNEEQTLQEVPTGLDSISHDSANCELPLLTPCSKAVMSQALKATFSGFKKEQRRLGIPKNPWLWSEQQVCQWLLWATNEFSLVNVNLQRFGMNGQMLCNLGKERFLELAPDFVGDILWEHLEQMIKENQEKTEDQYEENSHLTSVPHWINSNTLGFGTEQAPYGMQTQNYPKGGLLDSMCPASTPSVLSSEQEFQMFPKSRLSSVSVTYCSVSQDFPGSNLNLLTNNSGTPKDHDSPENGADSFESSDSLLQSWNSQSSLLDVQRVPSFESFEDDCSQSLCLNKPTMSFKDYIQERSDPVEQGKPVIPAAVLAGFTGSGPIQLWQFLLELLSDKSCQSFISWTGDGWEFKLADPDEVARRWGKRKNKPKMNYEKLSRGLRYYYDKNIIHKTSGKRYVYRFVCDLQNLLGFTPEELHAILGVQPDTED
Conditions: protein: recombinant; tags: N-terminal GST; dsDNA, one strand shown. An outline of the steps: as §1

A further assay deals with T9, SPDEF (Homo sapiens, UniProt O95238 1-335).
T9 sequence: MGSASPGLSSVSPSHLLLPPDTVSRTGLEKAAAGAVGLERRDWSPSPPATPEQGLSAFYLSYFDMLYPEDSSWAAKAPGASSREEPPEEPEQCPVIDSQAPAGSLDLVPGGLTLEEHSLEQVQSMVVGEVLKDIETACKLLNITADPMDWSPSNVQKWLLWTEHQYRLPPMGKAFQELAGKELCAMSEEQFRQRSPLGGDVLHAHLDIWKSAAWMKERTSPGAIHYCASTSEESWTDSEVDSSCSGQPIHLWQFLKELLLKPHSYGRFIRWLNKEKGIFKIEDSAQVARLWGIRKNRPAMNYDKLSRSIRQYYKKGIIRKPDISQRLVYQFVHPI
Conditions: protein: recombinant; tags: N-terminal GST; dsDNA, one strand shown. An outline of the steps:
as §1

For a further assay, the target named is T10, ETV7 (Homo sapiens, UniProt Q9Y603 1-341).
T10 sequence: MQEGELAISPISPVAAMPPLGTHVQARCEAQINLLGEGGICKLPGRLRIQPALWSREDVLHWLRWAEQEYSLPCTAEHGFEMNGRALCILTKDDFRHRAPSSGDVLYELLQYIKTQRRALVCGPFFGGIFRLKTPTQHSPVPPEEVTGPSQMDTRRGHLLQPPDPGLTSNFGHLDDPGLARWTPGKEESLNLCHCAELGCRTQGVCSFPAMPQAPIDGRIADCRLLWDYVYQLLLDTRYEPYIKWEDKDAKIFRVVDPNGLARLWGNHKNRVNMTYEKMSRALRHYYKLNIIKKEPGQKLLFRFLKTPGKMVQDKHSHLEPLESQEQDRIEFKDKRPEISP
Conditions: protein: recombinant; tags: N-terminal GST; dsDNA, one strand shown. An outline of the steps: as §1

The target in another assay is T11, ELF5 (Homo sapiens, UniProt Q9UKW6-2 1-255).
T11 sequence: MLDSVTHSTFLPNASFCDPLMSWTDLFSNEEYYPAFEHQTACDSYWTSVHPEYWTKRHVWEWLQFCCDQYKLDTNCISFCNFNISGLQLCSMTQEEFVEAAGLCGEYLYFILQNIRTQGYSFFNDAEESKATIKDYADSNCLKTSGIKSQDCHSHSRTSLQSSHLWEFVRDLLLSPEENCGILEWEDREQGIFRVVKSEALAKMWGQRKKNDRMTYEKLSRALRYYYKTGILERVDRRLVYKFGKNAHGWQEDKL
Conditions: protein: recombinant; tags: N-terminal GST; dsDNA, one strand shown. An outline of the steps: as §1

The target in the next assay is T12, ETV3 (Homo sapiens, UniProt P41162-2 1-143).
T12 sequence: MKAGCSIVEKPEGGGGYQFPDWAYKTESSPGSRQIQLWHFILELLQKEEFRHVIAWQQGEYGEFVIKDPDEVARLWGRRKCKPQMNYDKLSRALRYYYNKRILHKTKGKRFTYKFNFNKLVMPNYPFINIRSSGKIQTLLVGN
The following applies: protein: recombinant; tags: N-terminal GST; dsDNA, one strand shown. The method in brief: as §1

Another assay deals with ETV6 (Homo sapiens, UniProt P41212 1-452). The following applies: protein: recombinant; tags: N-terminal GST; dsDNA, one strand shown. The method in brief: as §1
ETV6, sequence (P41212 whole entry): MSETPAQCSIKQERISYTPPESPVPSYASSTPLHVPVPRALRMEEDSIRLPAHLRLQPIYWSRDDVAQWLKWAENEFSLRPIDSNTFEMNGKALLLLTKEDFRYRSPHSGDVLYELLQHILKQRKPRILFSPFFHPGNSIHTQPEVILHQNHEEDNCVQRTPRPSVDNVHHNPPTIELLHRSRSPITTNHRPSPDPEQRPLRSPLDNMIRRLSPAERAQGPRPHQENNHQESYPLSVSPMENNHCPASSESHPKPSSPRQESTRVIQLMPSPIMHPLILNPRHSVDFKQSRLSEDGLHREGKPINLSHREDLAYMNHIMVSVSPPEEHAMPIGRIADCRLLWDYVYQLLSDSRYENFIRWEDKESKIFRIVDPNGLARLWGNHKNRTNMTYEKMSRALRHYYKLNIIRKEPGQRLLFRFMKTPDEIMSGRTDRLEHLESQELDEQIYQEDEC

ELF4, sequence (Q99607 whole entry): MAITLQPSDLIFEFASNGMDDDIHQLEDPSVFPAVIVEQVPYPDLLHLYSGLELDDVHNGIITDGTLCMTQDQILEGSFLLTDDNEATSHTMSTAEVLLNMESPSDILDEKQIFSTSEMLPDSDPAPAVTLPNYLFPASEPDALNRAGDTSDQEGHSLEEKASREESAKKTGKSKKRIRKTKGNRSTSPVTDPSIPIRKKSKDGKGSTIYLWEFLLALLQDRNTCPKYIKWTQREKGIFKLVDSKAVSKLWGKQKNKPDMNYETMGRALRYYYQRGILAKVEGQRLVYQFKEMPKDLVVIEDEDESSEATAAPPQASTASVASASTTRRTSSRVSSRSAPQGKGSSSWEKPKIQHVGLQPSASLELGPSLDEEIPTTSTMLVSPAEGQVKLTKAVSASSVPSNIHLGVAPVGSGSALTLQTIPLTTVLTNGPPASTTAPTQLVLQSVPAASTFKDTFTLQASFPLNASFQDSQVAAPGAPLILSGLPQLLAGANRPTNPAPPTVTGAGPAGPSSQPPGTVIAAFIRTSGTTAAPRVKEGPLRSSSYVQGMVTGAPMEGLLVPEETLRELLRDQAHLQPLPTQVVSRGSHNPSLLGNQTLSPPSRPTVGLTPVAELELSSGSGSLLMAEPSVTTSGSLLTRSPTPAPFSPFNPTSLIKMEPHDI
HSF1, sequence (Q00613 whole entry): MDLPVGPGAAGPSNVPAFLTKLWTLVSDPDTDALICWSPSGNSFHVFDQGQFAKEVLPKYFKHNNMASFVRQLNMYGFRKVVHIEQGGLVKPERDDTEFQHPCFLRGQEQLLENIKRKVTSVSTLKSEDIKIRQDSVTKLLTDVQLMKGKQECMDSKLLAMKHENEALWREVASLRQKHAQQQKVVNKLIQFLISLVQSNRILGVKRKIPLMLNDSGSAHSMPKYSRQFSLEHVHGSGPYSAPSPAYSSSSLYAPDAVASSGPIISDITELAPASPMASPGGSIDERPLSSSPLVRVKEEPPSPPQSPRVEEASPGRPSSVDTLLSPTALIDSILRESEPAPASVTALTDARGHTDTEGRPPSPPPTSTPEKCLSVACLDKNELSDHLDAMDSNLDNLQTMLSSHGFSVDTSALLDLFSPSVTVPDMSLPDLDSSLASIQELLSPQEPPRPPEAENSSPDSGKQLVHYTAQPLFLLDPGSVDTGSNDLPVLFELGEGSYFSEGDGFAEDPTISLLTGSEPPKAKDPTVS
ETV1, sequence (P50549 whole entry): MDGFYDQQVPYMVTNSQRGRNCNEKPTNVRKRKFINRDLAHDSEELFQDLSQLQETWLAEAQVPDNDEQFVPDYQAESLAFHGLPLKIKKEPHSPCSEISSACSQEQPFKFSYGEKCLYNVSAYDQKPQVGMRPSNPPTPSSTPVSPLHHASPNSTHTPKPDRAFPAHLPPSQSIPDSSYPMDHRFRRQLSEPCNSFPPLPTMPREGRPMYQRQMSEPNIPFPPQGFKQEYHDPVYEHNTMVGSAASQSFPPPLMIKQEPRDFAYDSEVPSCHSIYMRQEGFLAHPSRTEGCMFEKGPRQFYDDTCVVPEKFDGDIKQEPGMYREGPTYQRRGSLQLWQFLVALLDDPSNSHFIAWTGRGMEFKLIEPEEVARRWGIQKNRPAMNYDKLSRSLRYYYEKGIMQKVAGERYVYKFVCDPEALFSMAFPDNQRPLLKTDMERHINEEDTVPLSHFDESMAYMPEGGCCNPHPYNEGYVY
ETV5, sequence (P41161 whole entry): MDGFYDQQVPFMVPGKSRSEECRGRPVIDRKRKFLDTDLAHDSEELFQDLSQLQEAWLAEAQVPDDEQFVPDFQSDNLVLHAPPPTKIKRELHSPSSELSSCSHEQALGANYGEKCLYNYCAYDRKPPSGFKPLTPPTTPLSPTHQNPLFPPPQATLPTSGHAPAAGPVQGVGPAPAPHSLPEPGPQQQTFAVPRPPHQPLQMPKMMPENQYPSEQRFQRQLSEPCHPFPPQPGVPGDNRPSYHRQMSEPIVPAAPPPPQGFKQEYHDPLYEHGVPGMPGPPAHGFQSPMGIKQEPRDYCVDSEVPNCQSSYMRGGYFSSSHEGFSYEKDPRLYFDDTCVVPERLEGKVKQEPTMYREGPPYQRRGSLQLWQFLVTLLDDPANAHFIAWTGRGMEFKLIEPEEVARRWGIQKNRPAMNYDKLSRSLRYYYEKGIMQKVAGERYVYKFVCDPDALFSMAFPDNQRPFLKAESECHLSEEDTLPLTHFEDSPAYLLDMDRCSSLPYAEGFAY
CRX, sequence (O43186 whole entry): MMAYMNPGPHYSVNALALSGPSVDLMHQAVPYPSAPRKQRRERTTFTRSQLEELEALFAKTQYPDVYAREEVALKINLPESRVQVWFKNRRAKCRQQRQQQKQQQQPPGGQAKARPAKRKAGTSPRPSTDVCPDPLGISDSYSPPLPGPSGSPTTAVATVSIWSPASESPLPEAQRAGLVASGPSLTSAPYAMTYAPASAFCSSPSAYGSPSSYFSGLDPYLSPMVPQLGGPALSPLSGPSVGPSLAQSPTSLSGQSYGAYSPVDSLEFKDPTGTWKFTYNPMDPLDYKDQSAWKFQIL

As to CTAACT, the binding signal in the assay with FEV was 1.34 fold enrichment (6-mer frequency, TF over GST control); in the assay with ETV5, 1.34 fold enrichment (6-mer frequency, TF over GST control); with HSF1, 1.19 fold enrichment (6-mer frequency, TF over GST control); with SPIC, 1.31 fold enrichment (6-mer frequency, TF over GST control); with ELF4 it was 1.4 fold enrichment (6-mer frequency, TF over GST control); with ELK4, 1.36 fold enrichment (6-mer frequency, TF over GST control). For the same sequence, the binding signal with ETV2 is 1.27 fold enrichment (6-mer frequency, TF over GST control); with ELF3, 1.21 fold enrichment (6-mer frequency, TF over GST control); in the assay with CRX, 1.21 fold enrichment (6-mer frequency, TF over GST control); with ETV1, 1.28 fold enrichment (6-mer frequency, TF over GST control); with ERF, 1.32 fold enrichment (6-mer frequency, TF over GST control); with ETV3L it was 1.19 fold enrichment (6-mer frequency, TF over GST control). For the same sequence, the binding signal in the assay with ETS2 was 1.35 fold enrichment (6-mer frequency, TF over GST control); with SPDEF, 1.24 fold enrichment (6-mer frequency, TF over GST control); with ETV7, 1.29 fold enrichment (6-mer frequency, TF over GST control); with ELF5, 1.21 fold enrichment (6-mer frequency, TF over GST control); in the assay with ETV3, 1.24 fold enrichment (6-mer frequency, TF over GST control); with ETV6 it was 1.29 fold enrichment (6-mer frequency, TF over GST control).

These data come from publication PMC7862700, “An all-to-all approach to the identification of sequence-specific readers for epigenetic DNA modifications on cytosine”.
